MARV entry inh: Marburg virus entry inhibition; Marburg virus pseudotyped entry inhibition, cell reporter; Potency, µM (titrated, usually from 37.8 µM), most hits filed as inhibitors; 300,000 compounds, 1.8% hits; AID 540276; calls by dose curve; tested in HEK293 cells
VACV Venus inh: inhibitors of vaccinia virus (Venus reporter) | Vaccinia virus Venus reporter expression, fluorescence | 330,000 compounds, 0.46% hits | Potency, µM (doses to about 36.5 µM), actives largely listed as inhibitors | AID 720580; calls by dose curve; tested in A549 cells; note: nearly all actives have a fitted effect of over 30% in size
FMDV inh: foot and mouth disease virus antiviral activity. FMDV antiviral cell-based qHTS. Potency, µM (highest dose often 57.9 µM), usual class: inhibitors. 410,000 compounds, 1.2% hits; calls by dose curve; tested in HEK293T cells; note: read-out not given here; nearly all actives have a fitted effect of over 45% in size
VACV mCherry inh: inhibitors of vaccinia virus infection (mCherry reporter signal) | 310,000 compounds, 0.63% hits | Vaccinia virus mCherry reporter infection, fluorescence | Potency, µM (titrated, usually from 36.5 µM), most hits filed as inhibitors; calls by dose curve; tested in A549 cells; note: nearly all actives have a fitted effect of over 35% in size
LASV entry inh: Lassa virus entry inhibition. 300,000 compounds, 1.2% hits. Potency, µM (titrated, usually from 37.9 µM), actives largely listed as inhibitors. Lassa virus pseudotype entry inhibition, cell reporter; calls by dose curve; tested in HEK293 cells; note: nearly all actives have a fitted effect of over 50% in size
HCMV inh: human cytomegalovirus inhibition | 410,000 compounds, 4.5% hits | AID 1259415 | HFF cells, HCMV-luciferase reporter, 72 h; stronger effect = lower value | activity change, negative = inhibition, % at 57.5 µM; in the data active = activity change below about -60%; inconclusive = no clear call, values can overlap the other calls; inactive = above about -39%
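Human foreskin fibroblasts infected with luciferase-reporter HCMV at MOI 1 PFU/cell, compounds at two doses. Luciferase measured 72 h post infection; normalized to buffer-only basal and Salinomycin (10uM) controls.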
Of the large screens only hits and unclear results are named; the others gave an inactive call; ! = not confirmed by another sample. Most compounds without a hit are left out; they make up all but 6.5% or so of the library.

O=C(C(=Cc1ccccc1)CN1CCCCC1)c1ccccc1	MARV entry inh inconclusive, VACV Venus inh inconclusive, FMDV inh 3.5µM, LASV entry inh 3.5µM, HCMV inh -76
CCOC(=O)Cn1c(=O)c2c(nc(Br)n2Cc2ccccc2Cl)n(C)c1=O	FMDV inh inconclusive, LASV entry inh inconclusive
Nc1c(C(=O)Nc2ccccc2Br)sc2nc(-c3cccs3)ccc12	VACV Venus inh inconclusive, FMDV inh inconclusive, VACV mCherry inh inconclusive, LASV entry inh inconclusive, HCMV inh -71
Cc1cc(C)c(NC(=O)Cn2ccn(-c3cccc(Cl)c3)c(=O)c2=O)c(C)c1	none (no result: MARV entry inh)
COC(=O)C(N)(c1ccccc1)C(Nc1cccc(OC)c1)c1ccccc1 (configuration not stated)	none (no result: MARV entry inh, VACV Venus inh, FMDV inh, VACV mCherry inh, LASV entry inh)
Cc1ccc(S(=O)(=O)n2nc(-c3ccco3)nc2N)cc1	HCMV inh -67
COc1ccccc1/C=C/C(=O)/C=C/c1ccccc1O	MARV entry inh inconclusive, VACV mCherry inh inconclusive, LASV entry inh inconclusive, HCMV inh -98
COc1cccc(/C=C/C(=O)Nc2ccc(OC)nc2)c1	LASV entry inh inconclusive, HCMV inh -66
CCOc1ccc(-c2cc(C)[n+](CCN3CCOCC3)c(-c3ccc(OCC)cc3)c2)cc1	MARV entry inh inconclusive, FMDV inh inconclusive, HCMV inh -82.5
COc1ccc(OC)c(S(=O)(=O)N2CCC(C(=O)Nc3cccc(C(F)(F)F)c3)CC2)c1	MARV entry inh inconclusive, VACV Venus inh inconclusive, FMDV inh 25µM, HCMV inh inconclusive (no result: VACV mCherry inh)
Cc1cc(C(=O)CSc2nc(N)cc(=O)[nH]2)c(C)n1CCc1ccc(F)cc1	MARV entry inh inconclusive, VACV Venus inh inconclusive, FMDV inh 16µM, HCMV inh -82
CC1CCN(C(=O)Cn2cc(SCc3ccccc3)c3ccccc32)CC1	none (no result: MARV entry inh)
CCSC1(SCC)N=C(N)C2(C#N)C(c3ccc(F)cc3)C12C#N (configuration not stated)	MARV entry inh inconclusive, FMDV inh 14µM, LASV entry inh inconclusive, HCMV inh -107
CC(=O)C1=C(O)C(=O)N(c2ccc(O)cc2)C1c1ccc(C)cc1 (configuration not stated)	none
C[C@@H]1NC(=O)/C(=C\c2ccccc2Cl)NC1=O	HCMV inh inconclusive
CCOc1ccccc1CN1CCC(CO)(CCOc2ccccc2)CC1	none
N#CC(=C(O)CN1CCN(c2ccccc2F)CC1)c1nc(-c2ccccc2)cs1	MARV entry inh inconclusive, HCMV inh -71
CCOc1ccc(NC(=O)CN2C(=O)COc3ccc(S(=O)(=O)Nc4ccccc4)cc32)cc1	none (no result: MARV entry inh)
CCc1ccc(NC(=O)c2ccc3[nH]c(C)c(C)c3c2)cc1	none (no result: MARV entry inh)
COc1ccc(O)c(/C=N/NC(=S)NCCc2ccccc2)c1	MARV entry inh inconclusive, VACV Venus inh inconclusive, VACV mCherry inh inconclusive, LASV entry inh inconclusive
Cc1ccccc1NC(=O)c1ccc(F)c(S(=O)(=O)NCC2CCCO2)c1 (configuration not stated)	none (no result: MARV entry inh, VACV Venus inh, VACV mCherry inh, LASV entry inh)
COc1ccc(NC(C)=O)cc1S(=O)(=O)NCc1ccc2c(c1)OCO2	HCMV inh -88 (no result: MARV entry inh, LASV entry inh)
CCSc1nnc(NC(=O)C2CCN(C(=O)c3ccco3)CC2)s1	none (no result: MARV entry inh, FMDV inh, LASV entry inh, HCMV inh)
Cc1c(Cl)cccc1-n1ncc(C(=O)NC2CCCC2)c1C1CCN(C(=O)OC(C)(C)C)CC1	LASV entry inh inconclusive (no result: MARV entry inh)
COc1ccccc1-c1ccnc2c(-c3ccc(Br)cc3)c(C)nn12	MARV entry inh inconclusive
CCC1(C2CCN(C(=O)c3csc(C(C)=O)c3)CC2)NC(=O)N(CCc2scnc2C)C1=O (configuration not stated)	none (no result: MARV entry inh, LASV entry inh, HCMV inh)
Cc1nnc(NC(=O)CSc2ccccc2N)s1	none (no result: MARV entry inh, VACV Venus inh, VACV mCherry inh, LASV entry inh)
CC1CCC[C@H](O)CCCCCc2cc(O)cc(O)c2C(=O)O1 (some centres not stated)	FMDV inh 35.5µM, HCMV inh inconclusive
CCN(c1cc(C)cc(C)c1)S(=O)(=O)c1nnc(NC(=O)c2cccc(F)c2)s1	VACV mCherry inh inconclusive, LASV entry inh inconclusive, HCMV inh inconclusive (no result: MARV entry inh)

Compound activity: PubChem, National Center for Advancing Translational Sciences (NCATS)
